The values below come from PubChem BioAssay (EPA / NIEHS).

The structures appear in SMILES notation. Records with an inconclusive call do not appear. Active and inactive are the calls of the source. Rule for the calls, unless noted: active = hit-call score of the fitted dose curve at least 0.9, where 1 is the maximum; inconclusive = response in the unintended direction; inactive = score below 0.9.

Test [1] can be described thus: CCTE_Shafer_MEA_acute_AB: CCTE's Alamar Blue Assay for Cytotoxicity in the Neural Acute Assay, Shafer Lab (AID 2284069).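 Note: active compounds lower the viability signal compared with DMSO wells.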 In a few lines:
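Primary rat cortical neurons on MEA plates, exposed acutely after baseline recording on day 13 or 15 post-plating. Viability by CellTiter Blue resazurin reduction (1:6 reagent dilution), fluorescence 544/590 nm; loss of signal versus DMSO.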
(Resazurin is reduced to fluorescent resorufin, in cell work by metabolically active cells.)

Test [2] is described as follows: CCTE_Shafer_MEA_acute_LDH: CCTE's Lactate Dehydrogenase Assay for Cytotoxicity in the Neural Acute Assay, Shafer Lab (AID 2284086).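 Note: active means LDH release rises above DMSO vehicle level.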 The procedure, abridged: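 LDH absorbance at 490 nm in medium taken right after 40-min compound exposure; rat primary cortical neuron networks on MEA plates, days post-plating 13 or 15. Increase over DMSO baseline scored as cytotoxicity.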

Test [3] is described as follows: CCTE_Shafer_MEA_dev_spike_duration_mean: CCTE's Neural Network Formation Assay for Mean Spike Duration, Shafer Lab (AID 2284051; active = hit-call score of the fitted dose curve at least 0.9, where 1 is the maximum; inactive = score below 0.9;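 note: mean network spike duration pooled as area under curve over DIV 5 to 12 recordings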;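 for AC50: potency for a decrease in mean network spike duration versus DMSO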). The procedure, abridged: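 Primary rat cortical neurons on 16-electrode MEA wells (PEI-coated, laminin in plating drop), exposed from plating through DIV 12 with compound renewed at DIV 5 and 9. Mean network-spike duration recorded DIV 5, 7, 9, 12; trapezoidal AUC across days, DMSO baseline.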

Test [4] in a line: CCTE_Shafer_MEA_dev_network_spike_duration_std: CCTE's Neural Network Formation Assay for Standard Deviation of Network Spike Duration, Shafer Lab (AID 2284052; active = hit-call score of the fitted dose curve at least 0.9, where 1 is the maximum; inactive = score below 0.9;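 note: hits are decreases in network spike duration SD versus DMSO vehicle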). In a few lines:
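Primary rat cortical neurons on PEI-coated 16-electrode MEA wells, exposed from plating day 0 through day 12 with compound renewed at DIV 5 and 9. Network spike duration SD recorded on days 5, 7, 9, 12, collapsed as trapezoidal AUC; loss-of-signal fit versus DMSO.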

Test [5] can be described thus: CCTE_Shafer_MEA_dev_per_network_spike_spike_number_mean: CCTE's Neural Network Formation Assay for Mean Number of Spikes in a Network Spike, Shafer Lab (AID 2284053; active = hit-call score of the fitted dose curve at least 0.9, where 1 is the maximum; inactive = score below 0.9;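 for AC50: fitted as decrease in spikes per network spike relative to DMSO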). In a few lines: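 Primary rat cortical neurons on 48-well, 16-electrode MEA plates were exposed from plating to DIV 12, with dosing renewed on DIV 5 and 9. Spikes per network spike (0.05 s peak window) were recorded on DIV 5, 7, 9 and 12 and collapsed as trapezoidal AUC versus DMSO.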

The nature of test [6]: CCTE_Shafer_MEA_dev_per_network_spike_spike_percent: CCTE's Neural Network Formation Assay for Percent of Spikes in a Network Spike, Shafer Lab (AID 2284054; active = hit-call score of the fitted dose curve at least 0.9, where 1 is the maximum; inactive = score below 0.9). The method, then:
CCTE_Shafer_MEA_dev assay is conducted using Axion Biosystems 48 well microelectrode array (MEA) plates and Maestro recording system. Each well of the MEA plate contains a grid of 16 microelectrodes embedded in the culture surface. Electrically active cells, such as neurons, can be cultured over the electrodes, and electrical activity in these cells can be recorded extracellularly. The spontaneous firing of neurons is captured from each electrode on a microsecond timescale providing both temporally and spatially precise data. […] The CCTE_Shafer_MEA_dev assay uses primary cultures of rat cortical neurons. Recordings are made on days post-plating 5, 7, 9 and 12. As these cultures mature over time, neural networks develop functional activity and form cohesive networks in which electrical activity can be highly coordinated. CCTE_Shafer_MEA_dev_per_network_spike_spike_percent is 1 of 19 assay components of the CCTE_Shafer_MEA_dev assay. It measures the percent of spikes (action potential firings) in a network spike (temporally-clustered group of spikes across multiple electrodes) as the number of spikes that occur within a 0.05 s time window at the peak of a network spike divided by the total number of spikes during a recording in a microelectrode array (MEA) using Axion Biosystems Maestro 768 channel amplifier with the AxIS adaptive spike detector. To collapse across multiple recordings made on days post-plating 5, 7, 9 and 12, the trapezoidal area-under-the-curve of the component is calculated.Data from the assay component CCTE_Shafer_MEA_dev_per_network_spike_spike_percent was analyzed into 1 assay endpoint. This assay endpoint, CCTE_Shafer_MEA_dev_per_network_spike_spike_percent, was analyzed in the negative analysis fitting direction relative to DMSO as the negative control and baseline of activity. Using a type of functional reporter, gain or loss-of-signal activity can be used to understand electrical activity.
On the day prior to culture, each well was coated thoroughly with 150 uL of 0.05% polyethyleneimine (PEI, Sigma Cat P3143) in 50 mM HEPES (Sigma Cat H7523) at a pH of 8. The plate was incubated at 37C for one hour. PEI was rinsed out with 500 uL of sterile water three times. Plates were stored at 4C until the day of culture. This culture was plated at a seeding density of 1.5 x 10^5 cells/well on a 48-well MEA plate, prepared as described above. Cells were administered via a 25 uL media/laminin ([…]; Sigma Cat L2020-1MG) drop directly onto the microelectrode array, as adding the cells with the laminin results in better attachment than pre-coating with laminin. After 2 hours, an additional 475 uL of cortical media was added and the cells returned to the incubator. Exposure starts at day 0 of plating and is continued over twelve days of network development until the experiment is terminated. Cells are fed with fresh medium on DIV 5 and 9, following the recordings on those days. The entire volume of media in the well is exchanged and any vehicle or compound treatment is renewed. Complete details are found in OP-NHEERL/ISTD/SBB/TJS/2015-03-r0 (available on request, email shafer.tim@epa.gov). Measurement of the electrical activity is non-invasive, and recordings can be made from the same plate over multiple different days of the culture. In cortical neurons, this allows for the measurement of extracellular action potentials over the period during which networks form in the MEA plate.

The nature of test [7]: CCTE_Shafer_MEA_dev_LDH: CCTE's Lactate Dehydrogenase Assay for Cytotoxicity in the Neural Network Formation Assay, Shafer Lab (AID 2284068).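 Note: exposure for twelve days from plating with re-dosing on DIV 5 and 9.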 In a few lines:
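Primary rat cortical neurons were plated on PEI/laminin MEA plates and exposed from day 0 for twelve days, with compound renewed at DIV 5 and 9. Cytotoxicity was determined by spectrophotometric LDH assay relative to DMSO.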

Test [8] in a line: CCTE_Shafer_MEA_dev_AB: CCTE's Alamar Blue Assay for Cytotoxicity in the Neural Network Formation Assay, Shafer Lab (AID 2284083).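 Note: twelve days of exposure from plating with re-dosing on DIV 5 and 9.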 In a few lines: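 Primary rat cortical neurons on PEI-coated 48-well MEA plates, 1.5 x 10^5 cells/well in laminin drop; compound exposure from day 0 of plating for twelve days, renewed at medium changes on DIV 5 and 9. Viability read as resazurin reduction by fluorescence, relative to DMSO.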

Test [9] is described as follows: UKN5_HCS_SBAD2_cell_viability: Viability Assessment in the University of Konstanz (UKN) Leist Lab Neurite Outgrowth Assay in human iPSC-derived immature Dorsal Root Ganglia Neurons (UKN5) (AID 2284056; active = hit-call score of the fitted dose curve at least 0.9, where 1 is the maximum; inactive = score below 0.9). The procedure, abridged: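 iPSC-derived immature peripheral neurons (SBAD2) seeded on Matrigel with CHIR99021, SU5402 and DAPT, dosed 1 h later for 24 h. Viability from Hoechst H-33342 and calcein-AM live staining, high-content imaging; bidirectional fit versus DMSO.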

A short description of test [10]: UKN5_HCS_SBAD2_neurite_outgrowth: University of Konstanz (UKN) Leist Lab Neurite Outgrowth Assay in human iPSC-derived immature Dorsal Root Ganglia Neurons (UKN5) (AID 2284070; active = hit-call score of the fitted dose curve at least 0.9, where 1 is the maximum; inactive = score below 0.9). The note with it: actives raise or lower the signal. In a few lines:
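Cryopreserved SBAD2 peripheral neurons were seeded at 100.000 cells/cm2 in N2-S/KSR medium containing CHIR99021, SU5402 and DAPT, then exposed to compounds for 24 h. Neurite area from calcein-AM high-content imaging was fitted bidirectionally against DMSO.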

Consider `Nc1nc(=S)c2[nH]cnc2[nH]1`, for which the outcome in test [1] and in test [2] was inactive.
In the case of `Cc1ccc(C(C)(C)C)c(O)c1`, the outcome in [2] was inactive.
Turning to `C/C=C/c1ccc(OC)cc1`, the call in test [1] and in test [2] was inactive.
With `CC(=O)CC(c1ccccc1)c1c(O)c2ccccc2oc1=O` (stereo unspecified), the outcome in test [3], in test [4], in test [6], in test [7] and in test [8] was inactive. For the same compound, the AC50 (commonly the midpoint of the concentration-response curve, whichever way the signal moves) in [5] is 2.98 µM (active).
With `CN(C)C(=O)NC1(c2ccccc2)CCN(CCC[C@]2(c3ccc(Cl)c(Cl)c3)CCCN(C(=O)c3ccccc3)C2)CC1`, the outcome in test [1] and in test [2] was inactive.
For `CN(C)CCCN1c2ccccc2Sc2ccc(Cl)cc21`, the half-maximal activity concentration (AC50) in test [3] was 3.38 µM (active); in test [4], 2.81 µM (active); in test [5], 4.44 µM (active); in test [6], 9.39 µM (active); in test [9] it was 13.7 µM (active); in test [7] it was 5.01 µM (active). In addition, the values for the half-maximal activity concentration (AC50) in test [10] and in [8] were 6.11 µM (active) and 15 µM (active), respectively. The result in test [1] and in [2] was inactive.
As to `CCN(CC)CCOc1ccc(C(=C(Cl)c2ccccc2)c2ccccc2)cc1`, the compound was called inactive in test [1] and in [2].
As for `COC(=O)[C@H]1[C@H]2C[C@@H]3c4[nH]c5cc(OC)ccc5c4CCN3C[C@H]2C[C@@H](OC(=O)c2cc(OC)c(OC)c(OC)c2)[C@@H]1OC`, the AC50 in test [3] was 2.71 µM (active); in [4] it was 2.18 µM (active); in test [5], 4.8 µM (active); in test [6], 15.3 µM (active); in [7], 6.75 µM (active); in test [8], 10 µM (active). The call in [1] and in [2] was inactive.
Consider `Cc1cc(Cc2ccc(N)c(C)c2)ccc1N`, for which the outcome in test [1] and in [2] was inactive.
As to `CC(C)COC(=O)CCCCC(=O)OCC(C)C`, the compound was classed as inactive in [1] and in [2].
`CC(C)NCC(O)c1ccc(O)c(O)c1` (stereo unspecified): the compound was called inactive in test [1] and in [2].
As to `CCCC(=O)O`, the result in test [1] and in [2] was inactive.
Take `O=C1OC(c2ccc(O)cc2)(c2ccc(O)cc2)c2ccccc21`: the call in test [1] was inactive.
With `Cc1c(C)c2c(c(C)c1O)CCC(C)(COc1ccc(CC3SC(=O)NC3=O)cc1)O2` (stereo unspecified), the compound was called inactive in test [1].
Turning to `c1ccc2occc2c1`, the compound was called inactive in test [1] and in test [2].
Regarding `CCc1cc(C2=C(C(=O)O)N(c3ccccc3C(F)(F)F)S(=O)(=O)c3ccccc32)cc2c1OCO2`, the call in test [1] and in test [2] was inactive.
Turning to `CC(N)=O`, in [2], the compound was called inactive.
On the same count and under the same terms, as for `CCCCC(CC)COP(=O)(OCC(CC)CCCC)OCC(CC)CCCC` (stereo unspecified), the entry is “inactive”.
In the case of `COc1ccc(OC(F)(F)F)cc1CN[C@H]1CCCN[C@H]1c1ccccc1`, the compound was classed as inactive in test [1] and in [2].
In the case of `Oc1ccc(O)cc1`, the compound was called inactive in test [1] and in test [2].
Take `O=C1NC(=O)C(c2ccccc2)(c2ccccc2)N1`: the compound was called inactive in test [3], in test [4], in [5], in test [6], in [9] and in test [7]. In addition, in test [10], the call was inactive.
For `Cc1cc(SC2=C(O)C[C@@](CCc3ccc(N)cc3)(C(C)C)OC2=O)c(C(C)(C)C)cc1CO`, the call in test [2] was inactive.
In the case of `NC(=Nc1ccccc1)Nc1ccccc1`, the compound was classed as inactive in test [1] and in test [2].
With `O=C(O)CN(CC(=O)O)CC(=O)O`, the call in test [2] was inactive.
As to `CN(C)C(=O)NC1(c2ccccc2)CCN(CC[C@@]2(c3ccc(F)c(F)c3)CN(C(=O)c3ccccc3)CCO2)CC1`, the compound was classed as inactive in [1] and in test [2].
As to `O=C(N[C@@H](c1ccccc1)[C@@H]1CCCCN1)c1cccc(C(F)(F)F)c1Cl`, the call in test [1] and in test [2] was inactive.
As for `CSc1ccc(Oc2ccc(S(N)(=O)=O)cc2CN(C)C)cc1C`, the call in test [1] was inactive.
As for `OCC(CO)n1cnc(-c2ccc(F)cc2)c1-c1ccnc(Oc2ccccc2)n1`, the call in [2] was inactive.
On the same count and under the same terms, as for `CC1=C(C)S(=O)(=O)CCS1(=O)=O`, the entry is “inactive”.
With `OCC(O)CO`, the call in [3], in test [4], in test [5], in test [6] and in [8] was inactive.
